Assay results published in PubChem BioAssay (NCI).
Several values for one entry are separate records, joined by “and”; a condition that tells them apart may be missing. Equal entries are not always repeated. About 83,000 compounds went through this panel and 20% of them were active in at least one assay; those are over-represented in the sample as a whole.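 Method: cells in 96-well plates; compound added at one concentration; 48 h incubation; percent growth measured; values under 10 scored active.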 Activity calls are given as the source filed them.

How the values were obtained:
Experiment in all cases: NCI-60 one-dose screen, 48 h (100 = growth as untreated, 0 = no growth, -100 = all killed)
Settings in all cases: 10 µM unless noted
NCI-H23 lung = test system: NCI-H23 lung
NCI-H226 lung = test system: NCI-H226 lung
NCI-H322M lung = test system: NCI-H322M lung
HOP-62 NSCLC = test system: HOP-62 NSCLC
NCI-H460 lung = test system: NCI-H460 lung
HOP-92 NSCLC = test system: HOP-92 NSCLC
NCI-H522 lung = test system: NCI-H522 lung
A549/ATCC NSCLC = test system: A549/ATCC NSCLC
786-0 renal = test system: 786-0 renal
COLO 205 colon = test system: COLO 205 colon
DU-145 prostate = test system: DU-145 prostate
K-562 leukemia = test system: K-562 leukemia
MALME-3M melanoma = test system: MALME-3M melanoma
MDA-MB-231 breast = test system: MDA-MB-231 breast
RXF 393 renal = test system: RXF 393 renal
SF-268 CNS = test system: SF-268 CNS
SF-295 CNS = test system: SF-295 CNS
SF-539 CNS = test system: SF-539 CNS
UACC-257 melanoma = test system: UACC-257 melanoma
M14 melanoma = test system: M14 melanoma

Measured: growth

CC1=CC(=O)c2cccc(NC3=NCCO3)c21
inactive: NCI-H23 lung 100% | NCI-H226 lung 94.2% | NCI-H322M lung 99.4% | HOP-62 NSCLC 84.9% | NCI-H460 lung 107% | HOP-92 NSCLC 77.6% | NCI-H522 lung 87.8% | A549/ATCC NSCLC 92.3% | 786-0 renal 91.9% | COLO 205 colon 102% | DU-145 prostate 108% | K-562 leukemia 82.4% | MALME-3M melanoma 93.4% | MDA-MB-231 breast 102% | RXF 393 renal 117% | SF-268 CNS 100% | SF-295 CNS 95.1% | SF-539 CNS 95.7% | UACC-257 melanoma 94.2% | M14 melanoma 97.1%

Oc1cccnc1CN1CCOCC1
inactive: NCI-H23 lung 110% and 95.7% | NCI-H226 lung 99.1% and 95.7% | NCI-H322M lung 98.3% and 102% | HOP-62 NSCLC 96.6% and 92.7% | NCI-H460 lung 114% and 109% | HOP-92 NSCLC 88.4% and 84.8% | NCI-H522 lung 93.8% and 120% | A549/ATCC NSCLC 102% and 96.5% | 786-0 renal 105% and 101% | COLO 205 colon 102% and 110% | DU-145 prostate 108% and 116% | K-562 leukemia 108% and 105% | MALME-3M melanoma 106% | MDA-MB-231 breast 104% and 86.9% | RXF 393 renal 114% and 112% | SF-268 CNS 106% and 116% | SF-295 CNS 111% and 105% | SF-539 CNS 92.6% and 94.9% | UACC-257 melanoma 99.6% and 98.2% | M14 melanoma 109% and 103%

N=c1sc2ccccc2n1CC(=O)O
inactive: NCI-H23 lung 108% | NCI-H226 lung 98.1% | NCI-H322M lung 103% | HOP-62 NSCLC 88.8% | NCI-H460 lung 109% | HOP-92 NSCLC 82.1% | NCI-H522 lung 87.1% | A549/ATCC NSCLC 83.7% | 786-0 renal 101% | COLO 205 colon 106% | DU-145 prostate 110% | K-562 leukemia 108% | MALME-3M melanoma 110% | MDA-MB-231 breast 102% | RXF 393 renal 113% | SF-268 CNS 98.7% | SF-295 CNS 98% | SF-539 CNS 101% | UACC-257 melanoma 89.7% | M14 melanoma 95.7%

CC(=O)Oc1ccc(C(c2ccc(OC(C)=O)cc2)c2ccccn2)cc1
inactive: NCI-H23 lung 59.7% and 57% | NCI-H226 lung 89.2% and 106% | NCI-H322M lung 30.6% and 64.6% | HOP-62 NSCLC 87.9% and 109% | NCI-H460 lung 105% and 101% | HOP-92 NSCLC 66.1% and 34.1% | NCI-H522 lung 91.4% and 72.6% | A549/ATCC NSCLC 87% and 13.8% | 786-0 renal 101% | COLO 205 colon 24% and 17.9% | DU-145 prostate 96.8% and 106% | K-562 leukemia 89.6% and 99.2% | MALME-3M melanoma 100% and 107% | MDA-MB-231 breast 100% and 102% | RXF 393 renal 71.9% and 16.1% | SF-268 CNS 104% and 99.3% | SF-295 CNS 92.1% | SF-539 CNS 100% and 75.6% | UACC-257 melanoma 96.1% and 88.3% | M14 melanoma 95.1% and 69.3%

COC(=O)c1nc(N)nc(C(=O)OC)c1C(=O)c1cccc2ccccc12
inactive: NCI-H23 lung 101% | NCI-H226 lung 97.1% | NCI-H322M lung 109% | HOP-62 NSCLC 105% | NCI-H460 lung 139% | HOP-92 NSCLC 85.5% | NCI-H522 lung 101% | A549/ATCC NSCLC 107% | 786-0 renal 110% | COLO 205 colon 144% | DU-145 prostate 121% | K-562 leukemia 111% | MALME-3M melanoma 103% | MDA-MB-231 breast 105% | RXF 393 renal 105% | SF-268 CNS 116% | SF-295 CNS 98.7% | SF-539 CNS 95.4% | UACC-257 melanoma 118% | M14 melanoma 108%

CC(C)(C)C1CCC(=NO)CC1 (stereo not given)
inactive: NCI-H23 lung 95.5% | NCI-H226 lung 99.9% | NCI-H322M lung 106% | HOP-62 NSCLC 95.9% | NCI-H460 lung 99.6% | HOP-92 NSCLC 71.4% | NCI-H522 lung 92.5% | A549/ATCC NSCLC 91.6% | 786-0 renal 94.5% | COLO 205 colon 117% | DU-145 prostate 112% | K-562 leukemia 128% | MALME-3M melanoma 103% | MDA-MB-231 breast 104% | RXF 393 renal 90.6% | SF-268 CNS 109% | SF-295 CNS 98.3% | SF-539 CNS 96.2% | UACC-257 melanoma 76.4% | M14 melanoma 100%

COC(=O)c1ccccc1Cl
active: K-562 leukemia 8.26%
inactive: NCI-H23 lung 103% | NCI-H226 lung 101% | NCI-H322M lung 97.4% | HOP-62 NSCLC 98.3% | NCI-H460 lung 106% | HOP-92 NSCLC 85.3% | NCI-H522 lung 102% | A549/ATCC NSCLC 99.4% | 786-0 renal 102% | COLO 205 colon 102% | DU-145 prostate 106% | MALME-3M melanoma 95% | MDA-MB-231 breast 111% | RXF 393 renal 121% | SF-268 CNS 98.9% | SF-295 CNS 92.1% | SF-539 CNS 93.5% | UACC-257 melanoma 102% | M14 melanoma 102%

Nc1nc(N)c2cc(S(=O)(=O)c3ccccc3)ccc2n1
inactive: NCI-H23 lung 45% and 40.9% | NCI-H226 lung 63.2% and 79.3% | NCI-H322M lung 43.6% and 41.5% | NCI-H460 lung 18.3% and 14.7% | HOP-92 NSCLC 64.9% and 92.5% | NCI-H522 lung 46.2% and 68.9% | A549/ATCC NSCLC 13.4% and 25.7% | 786-0 renal 29.5% and 26.8% | COLO 205 colon 53.7% and 58.3% | DU-145 prostate 30.3% and 40.9% | K-562 leukemia 16.7% and 26.1% | MALME-3M melanoma 58.1% and 29% | MDA-MB-231 breast 48.9% and 51.8% | RXF 393 renal 62% and 85.6% | SF-268 CNS 40.1% and 38% | SF-295 CNS 18.9% | SF-539 CNS 30.5% and 21.8% | UACC-257 melanoma 39% and 59.2% | M14 melanoma 35.2% and 31.9%

Cc1cnc(N)s1
inactive: NCI-H23 lung 97.5% | NCI-H226 lung 90.6% | NCI-H322M lung 99.6% | NCI-H460 lung 105% | HOP-92 NSCLC 91.3% | NCI-H522 lung 77.9% | A549/ATCC NSCLC 69% | 786-0 renal 106% | COLO 205 colon 102% | DU-145 prostate 106% | K-562 leukemia 92.9% | MALME-3M melanoma 98.1% | MDA-MB-231 breast 91.6% | RXF 393 renal 105% | SF-268 CNS 93.8% | SF-295 CNS 98.3% | SF-539 CNS 103% | UACC-257 melanoma 84.4% | M14 melanoma 91.9%

OCc1ccccc1F
inactive: NCI-H23 lung 88% | NCI-H226 lung 103% | NCI-H322M lung 105% | NCI-H460 lung 48.1% | HOP-92 NSCLC 106% | NCI-H522 lung 71.1% | A549/ATCC NSCLC 93.4% | 786-0 renal 101% | COLO 205 colon 92.3% | DU-145 prostate 11.4% | K-562 leukemia 106% | MALME-3M melanoma 134% | MDA-MB-231 breast 86.3% | RXF 393 renal 77.5% | SF-268 CNS 95.8% | SF-295 CNS 72% | SF-539 CNS 101% | UACC-257 melanoma 107% | M14 melanoma 90.8%

COc1ccc2oc3c(ccc[n+]3C)c(=O)c2c1
inactive: NCI-H23 lung 105% | NCI-H226 lung 98.3% | NCI-H322M lung 105% | NCI-H460 lung 108% | HOP-92 NSCLC 94.7% | NCI-H522 lung 82.7% | A549/ATCC NSCLC 84% | 786-0 renal 105% | COLO 205 colon 98.6% | DU-145 prostate 113% | K-562 leukemia 99% | MALME-3M melanoma 102% | MDA-MB-231 breast 110% | RXF 393 renal 108% | SF-268 CNS 101% | SF-295 CNS 99.5% | SF-539 CNS 98.2% | UACC-257 melanoma 87.3% | M14 melanoma 102%

COC(=O)C(Cc1cn(C(C)=O)c2ccccc12)P(=O)(OC)OC (stereo not given)
inactive: NCI-H23 lung 98.5% | NCI-H226 lung 91.5% | NCI-H322M lung 101% | NCI-H460 lung 98.1% | HOP-92 NSCLC 98.8% | NCI-H522 lung 103% | A549/ATCC NSCLC 106% | 786-0 renal 105% | COLO 205 colon 105% | DU-145 prostate 109% | K-562 leukemia 102% | MALME-3M melanoma 96.1% | MDA-MB-231 breast 97.9% | RXF 393 renal 116% | SF-268 CNS 96.3% | SF-295 CNS 97.1% | SF-539 CNS 97.3% | UACC-257 melanoma 110% | M14 melanoma 91.9%
